Results published in PubChem BioAssay AID1903 (Southern Research Specialized Biocontainment Screening …, 2009).
“And” between values parts separate entries of the source, which are not always exact repeats. Equal entries are not always repeated. In all, about 310,000 compounds went through this assay and about 1,200 (0.39%) were called active. The rule behind the calls is not given here. These entries were drawn from the full list. Entries with a potency or affinity are not part of this list.

The compounds below were run against Large T antigen (Simian virus 40) (UniProt P03070) (assay: TAg ATPase/helicase activity blockers – biochemical (AID 1903)). Settings: SV40 large T antigen ATPase/helicase inhibition assay; at 20 µM; hits give high values.
Sequence of Large T antigen (Simian virus 40) (P03070 whole entry, looked up): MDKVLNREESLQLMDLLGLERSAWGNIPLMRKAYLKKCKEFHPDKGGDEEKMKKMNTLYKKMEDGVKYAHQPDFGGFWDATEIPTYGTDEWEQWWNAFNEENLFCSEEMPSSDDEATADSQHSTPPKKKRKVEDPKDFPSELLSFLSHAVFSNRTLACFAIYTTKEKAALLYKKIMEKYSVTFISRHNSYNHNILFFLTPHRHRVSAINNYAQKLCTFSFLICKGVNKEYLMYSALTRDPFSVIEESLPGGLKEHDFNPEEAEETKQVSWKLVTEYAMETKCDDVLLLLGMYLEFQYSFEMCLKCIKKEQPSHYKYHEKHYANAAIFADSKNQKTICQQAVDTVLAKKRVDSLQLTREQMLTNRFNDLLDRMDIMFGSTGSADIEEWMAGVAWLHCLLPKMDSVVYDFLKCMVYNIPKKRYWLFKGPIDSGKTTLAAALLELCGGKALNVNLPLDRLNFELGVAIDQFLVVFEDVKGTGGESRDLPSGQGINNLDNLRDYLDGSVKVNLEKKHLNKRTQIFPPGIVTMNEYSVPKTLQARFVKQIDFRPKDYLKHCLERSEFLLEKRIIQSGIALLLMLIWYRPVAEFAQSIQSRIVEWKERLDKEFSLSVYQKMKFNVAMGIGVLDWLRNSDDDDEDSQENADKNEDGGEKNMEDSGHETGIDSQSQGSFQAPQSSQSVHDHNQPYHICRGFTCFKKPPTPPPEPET

inhibition, inactive:
Cc1cccn2c(=O)c3cc(C(=O)NC4CCCCC4)c(=N)n(Cc4ccccc4)c3nc12 5.16%, Cc1nc2sc3c(c2c2nc(-c4ccco4)nn12)CCCC3 14.8%, Cc1nc2sc3c(c2c(=O)o1)CCC3 9.19%, COc1ccc(C(=O)NCC(=O)OCc2ccccc2F)cc1 6.15%, O=C(COc1ccc(S(=O)(=O)N2CCOCC2)cc1)NCCCn1ccnc1 7.23%, COc1cccc(CNS(=O)(=O)c2c(C(=O)N3CCCCCC3)c(C)n(C)c2C)c1 2.83%, CC(C)CN(CC(C)C)C(=O)CN1C(=O)NC2(CCc3ccccc3C2)C1=O (configuration not stated) 23.5%, N#Cc1c(N)sc2c1CCCCCC2 32%, N#Cc1c(N)sc(=S)c2c1CCCC2 29.3%, Cn1c(CNC(=O)c2ccc3c(c2)OCO3)nnc1SCC(=O)Nc1ccccc1Cl 10.7%, COc1ccc(Cc2c(N)nc(N)nc2N)cc1 -2.12%, Nc1ccc(OCCc2ccccc2)cc1 30.9%, CC(C)C1N=C2c3ccccc3N=C(SCC#N)N2C1=O (configuration not stated) 6.69%, CC(C)C1N=C2c3ccccc3N=C(SCC(=O)NCCc3ccc(S(N)(=O)=O)cc3)N2C1=O (configuration not stated) 1%, Cc1ccc(-c2nnc(SCC(=O)N3c4ccccc4NC(=O)C3(C)C)n2N)cc1 4.15%, CCOc1ccc(/C=C\C(C)=N\O)cc1 29.6%, O=C(/C=C/c1ccc(O)c(O)c1)NC(=O)c1ccccc1O 6.12%, COc1cc(/C=C/C(=O)O)ccc1O 24.2%, CC(/C=C/c1ccccc1)=N/O 10.9%, O=Cc1ccc(O)c(O)c1 34.4%, Cc1ccc(/C=C/C(=O)c2ccccc2O)cc1 11.7%, COc1cc(/C=C/c2ccc(O)cc2)cc(OC)c1 11.3% and 1.99%, Nc1cccc(/C=C/C(=O)O)c1 15.7%, Cc1nc2ccccc2c(=O)n1-c1ccc(NS(=O)(=O)c2ccccc2)cc1 -1.73%, NC(=O)C1CCN(C(=O)c2cccc3ccccc23)CC1 16.8%, CCOC(=O)CC1C(=O)NCCN1C(=O)c1ccc(Cl)cc1Cl (configuration not stated) 3.58%, Fc1ccc(C2c3cccn3CCN2C(=S)Nc2cccc(F)c2)cc1 (configuration not stated) 6.14%, Cn1c(=O)c(C(=O)CN2CCN(S(=O)(=O)c3ccccc3)CC2)c(N)n(Cc2ccccc2)c1=O 2.73%, COC(=O)C1C(=O)c2c([nH]c(C(=O)OC3CCCCC3)c2C)CC1C (configuration not stated) 0.84%, O=C1OC(c2ccc3c(c2)OCO3)N(C(=O)c2ccc(Cl)c(Cl)c2)c2ccccc21 (configuration not stated) 10.3%, CCCC(=O)N(c1ccc2oc(=O)sc2c1)S(=O)(=O)c1ccccc1 22.9%, COc1ccc(C(CNC(=O)COc2ccccc2)N2CCOCC2)cc1 (configuration not stated) 5.3%, CCCc1cc(=O)[nH]c(SCCCCN2C(=O)c3ccccc3C2=O)n1 16.4%, O=C(/C=C/c1ccc(O)cc1)c1c(O)cc(O)cc1O 3.62%, CC(C)c1ccc(/C=C/C(=O)O)cc1 15.3%, CC(Nc1ccc2c(c1)OCCO2)C(=O)N1c2ccccc2CC1C (configuration not stated) 16.6%, CC1Cc2ccccc2N1CC(=O)Nc1ccc(N2CCOCC2)cc1 (configuration not stated) 27%, c1ccc(-c2ccc3c(c2)NC(C2Nc4cc(-c5ccccc5)ccc4O2)O3)cc1 (configuration not stated) 19.8%, O=C1CCNc2ccc(-c3ccccc3)cc21 5.5%, Nc1cccc2c1C(=O)N(Cc1cccc(Cl)c1)C2=O 1.68%, O=C1c2ccccc2C(=O)N1Cc1cc(Cl)c(O)c([N+](=O)[O-])c1 6.24%, O=C(c1cccs1)N1CCCC(N2CCN(c3ccc(F)cc3)CC2)C1 (configuration not stated) 7.59%, Cn1c(=O)n(Cc2ccccc2F)c2ccccc21 9.44%, Nc1nc(O)c(N=Nc2ccc(S(N)(=O)=O)cc2)c(=O)[nH]1 -12.8%, NS(=O)(=O)c1ccc(N=Nc2ccc(O)c3ncccc23)cc1 13.3%, COc1ccc2[nH]c(=O)c(CN(CCO)S(=O)(=O)c3ccc4c(c3)OCCO4)cc2c1 -3.52%, O=[N+]([O-])c1ccc(O)c2ncccc12 -8.5% and 12.1%, O=[N+]([O-])c1cc(Cl)c(O)c2ncccc12 14.7%, COCc1cc(SC2CCCCC2)nc(C)n1 10.5%, O=C(CSc1nc2[nH]ncc2c(=O)[nH]1)Nc1nccs1 12.6%, CCN(CC1CCCO1)C(=O)CCc1nnc(CCc2ccc(OC)cc2)o1 (configuration not stated) 0.66%, O=C1CCC(=O)N1c1nc2nc(-c3ccccc3)cc(-c3ccccc3)n2n1 3.94%, Cc1ccc(S(=O)(=O)N2CCN(CC(=O)Nc3ccc(N4CCOCC4)cc3)CC2)cc1C 10.9%, CC(=O)N1CCN(CC(=O)Nc2cc(S(=O)(=O)N3CCOCC3)ccc2C)CC1 10.5%, CN1CCN(CC(=O)Nc2cc(S(=O)(=O)N3CCOCC3)ccc2Cl)CC1 8.7%, COc1ccccc1N1CCN(C(=S)Nc2ccc(S(=O)(=O)N3CCOCC3)cc2)CC1 -0.03%, O=C(CN1CCN(c2ccc(O)cc2)CC1)Nc1cc(S(=O)(=O)N2CCCCC2)ccc1Cl 28.7%, O=S(=O)(c1ccc(NC(=S)N2CCN(c3ccccc3F)CC2)cc1)N1CCOCC1 11.6%, CC(NC(=O)Cn1c(NCCO)nc2ccccc21)c1ccccc1 (configuration not stated) -0.56%, CCOc1ccc(C(=O)NC(C(=O)NCc2ccccc2OC)C(C)C)cc1 (configuration not stated) 20.8%, Cc1ccc(CNC(=O)c2ccccc2NC(=O)CN2CC(C)OC(C)C2)cc1 (configuration not stated) 2.54%, Cc1ccc(S(=O)(=O)N(C)C)cc1NC(=O)COC(=O)c1ccc2c(c1)NC(=O)CS2 2.57%, CC(CN1CCCCC1)OC(=O)c1ccc(Cl)cc1 (configuration not stated) -0.49%, Cc1[nH]c2ccccc2c1-c1csc(NC(=O)CSCCO)n1 23.2%, Cc1[nH]c2ccccc2c1-c1csc(NC(=O)CN2CCOCC2)n1 35.5%, Cc1ccc(CNC(=O)COC(=O)c2cc3c(s2)CCC(C)C3)cc1 (configuration not stated) 0.58%, C#CCOCCOCCOCCNc1nc(N2CCN(C(=O)Cn3cc(CCCN=C(N)N)nn3)CC2)nc(N2CCN(C(=O)[C@H](CCCCN)n3cc(CCCC)nn3)CC2)n1 10.3%, O=C(NC1CC1)c1scc2c1OCCO2 -3.94%, COc1ccc(CC(=O)N/N=C(\C)CC(=O)Nc2ccc3c(c2)OCCO3)cc1OC 8.47%, COc1cc(NC(=O)C/C(C)=N/NC(=O)C(OC)c2ccccc2)c(OC)cc1Cl (configuration not stated) 7.44%, COC(C(=O)Nc1ccc(NC(=O)C(OC)c2ccccc2)cc1)c1ccccc1 (configuration not stated) 0.71%, COc1ccc(CNC(=O)C/C(C)=N/NC(=O)Cc2ccc(OC)c(OC)c2)cc1 9.86%, CC(=O)NC(C)Cc1cn(Cc2ccccc2)c2ccccc12 (configuration not stated) 19.1%, COC(=O)c1sc(NC(=O)c2cccc([N+](=O)[O-])c2)c(C(N)=O)c1C 9.65%, Cc1ccccc1CNCCCSc1ncccn1 11.1%, COc1ccc(CN2CCCCCC2)c(C)c1C 12.7%, CC(C)(C)c1cc2nc(N)nc(N)n2n1 8.32%, O=C(Nc1ccccc1Cl)c1ccc(COc2ccc3c(c2)CCC3)cc1 20.5%, CN(C(=O)CC(NC(=O)c1ccccc1Cl)c1ccccc1)c1ccccc1 (configuration not stated) 12.8%, COc1cc2ccc3c(CCN(C)C)cc(OC)c(OC)c3c2cc1OC 6.37%, COc1cc2cccc(OC)c(=O)c2c(O)c1OC 2.12%, CC(=O)Nc1ccc(S(=O)(=O)Oc2ccccc2N2CCCCC2)cc1 2.71%, CCOc1cc(/C=N/NC(=O)C(=O)N/N=C/c2ccc(O)c(OCC)c2)ccc1O 8.63%, COc1ccc(/C=N/NC(=O)CC(=O)NCCc2ccccc2)cc1OC -5.15%, COc1ccccc1/C=N/NC(=O)CC(=O)NCCc1ccccc1 9.39%, CCOc1ccc(/C=N\NC(=O)CC(=O)NCCc2ccccc2)cc1 4.85%, Cc1ccc(/C=N\NC(=O)CC(=O)NCCc2ccccc2)cc1 7.24%, COc1cc(/C=N/n2cnnc2)ccc1OC(=O)c1ccco1 24.8%, CCOc1cc(/C=N/NC(=O)C2CCCC2)ccc1O 36.2%, COc1cc(/C=N/n2cnnc2)ccc1OC(=O)c1cccnc1 27.4%, CC(Nc1c[nH]c(=O)[nH]c1=O)c1ccccc1 (configuration not stated) 28.4%, N#CC1=C(N)N2C(=C(C#N)C13CCCCC3)SC1CCCCC12O (configuration not stated) 2.16%, CCc1cc(Cn2nc(-c3ccccc3)cc2C(=O)NCc2ccccc2OC)on1 2.01%, COc1ccccc1CC(NC(C)=O)C(=O)N1CCN(C(=O)Nc2ccccc2Cl)CC1 (configuration not stated) 11.4%, Cc1ccc(NC(=O)c2ccc3nsnc3c2)c(C)c1 3.08%, O=C(NC(C1CC1)C1CC1)C1CCC(=O)N(CCCN2CCCC2=O)C1 (configuration not stated) 8.58%, FC(F)(F)c1cccc(Nc2nc(N3CCOCC3)nc(N3CCOCC3)n2)c1 6.77%
